Records with an inconclusive call do not appear. Active and inactive are the calls of the source. Calls follow the shape of the dose curve; as a rule, active = well fitted inhibition curve with a large enough effect; inconclusive = small, poorly fitted or top-dose-only effect; inactive = flat fitted curve, though single readings scatter.
Tests used:
Experiment in all cases: qHTS profiling for inhibitors of Plasmodium falciparum proliferation (AID 504749); also: nearly all actives have a fitted effect of over 60% in size
Details in all cases: P. falciparum in erythrocytes, SYBR Green DNA, 72 h; series mostly up to 28.7 µM
[1] = system: CP237
Method in brief: (§1)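 Three-day growth assay of blood-stage parasites in erythrocytes (0.3% parasitemia, 2.5% hematocrit) at 37 C, 5% CO2, quantified by SYBR Green DNA staining after overnight detergent lysis.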

[2] = system: CP238
Method in brief: as §1

[3] = system: CP247
Method in brief: as §1

[4] = system: CP250
Method in brief: as §1

[5] = system: CP252
Method in brief: as §1

[6] = system: CP256
Method in brief: as §1

[7] = system: CP260
Method in brief: as §1

[8] = system: CP262
Method in brief: as §1

[9] = system: CP265
Method in brief: as §1

[10] = system: CP266
Method in brief: as §1

[11] = system: CP268
Method in brief: as §1

[12] = system: CP269
Method in brief: as §1

[13] = system: CP286
Method in brief: as §1

[14] = system: CP291
Method in brief: as §1

[15] = system: CP297
Method in brief: as §1

[16] = system: CP305
Method in brief: as §1

[17] = system: CP315
Method in brief: as §1

[18] = system: CP325
Method in brief: as §1

[19] = system: CP329
Method in brief: as §1

[20] = system: CP335
Method in brief: as §1

Measured: Potency

NCCCC[C@H](N[C@@H](CCc1ccccc1)C(=O)O)C(=O)N1CCC[C@H]1C(=O)O
inactive: all assays above

Cc1c(C(C)C)c(=O)n(-c2ccccc2)n1C
inactive: all assays above

Cc1c(N(C)CS(=O)(=O)O)c(=O)n(-c2ccccc2)n1C
inactive: all assays above

OCc1ccccc1O
inactive: all assays above

CC(C)(C(=O)c1cccnc1)c1cccnc1
inactive: all assays above

Nc1ccc(C(=O)Nc2ccccc2N)cc1
inactive: all assays above

CC(=O)N(O)CCCCCNC(=O)CCC(=O)N(O)CCCCCNC(=O)CCC(=O)N(O)CCCCCN
inactive: all assays above

NCCc1ccn[nH]1
inactive: all assays above

Cc1cc(O)c(C(C)C)cc1Cl
inactive: all assays above

C#C[C@]1(OC(C)=O)CC[C@H]2[C@@H]3CCC4=C[C@@H](OC(C)=O)CC[C@@H]4[C@H]3CC[C@@]21C
inactive: all assays above

O=C(COc1ccc(Cl)cc1)N1CCN(Cc2ccc3c(c2)OCO3)CC1
inactive: all assays above

From PubChem BioAssay (NCATS)
